Compounds with a hit are over-represented: about 7.2% of the library has one in this group of screens.
Sm TGR block: qHTS Assay for the Inhibitors of Schistosoma Mansoni Peroxiredoxins; AID 485364, 2010; Potency, µM (titrated, usually from 114 µM), without a hit: at the top dose activity change, negative = inhibition, actives largely listed as inhibitors; purified TGR, DTNB reduction, TNB absorbance 405 nm; 360,000 tested, 3% active; also: nearly all actives have a fitted effect of over 60% in size
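First, TGR (20 nM dispensed) and NADPH were mixed with compound. Second, a 15 min room-temperature incubation followed. Third, further NADPH and then DTNB were added to start the reaction. Finally, TNB absorbance was monitored kinetically.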
FMDV inh: High Throughput Screening for Foot and Mouth Disease Virus Antivirals; AID 1159524, 2015; 410,000 tested, 1.2% active; FMDV antiviral cell-based qHTS; Potency, µM (series often up to 57.9 µM), for inactives: at the top dose activity change, negative = inhibition, usual class: inhibitors; calls by dose curve; tested in HEK293T cells; also: read-out not given here; nearly all actives have a fitted effect of over 45% in size
RE007 growth inh: qHTS Assay for Inhibitors of the HIV-1 protein Vpr; S. pombe RE007 Vpr strain, BacTiter-Glo ATP luminescence, 24 h; Potency, µM (series often up to 92.2 µM), for the others: at the highest dose activity change, negative = less growth, most hits filed as inhibitors; 360,000 tested, 0.21% active; active = well fitted falling curve with a large enough effect; inconclusive = small, poorly fitted or top-dose-only effect; inactive = no such curve, though single readings can be large or run the other way; also: nearly all actives have a fitted effect of over 50% in size
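Fission yeast RE007 carrying one integrated HIV-1 vpr copy, seeded at OD 0.01 in PMG+AL medium with 23 nL pinned compound. Grown 24 h at 30 degrees; viability read by BacTiter-Glo luminescence after 5 min.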
LASV entry inh: qHTS for Inhibitors of binding or entry into cells for Lassa Virus | 300,000 tested, 1.2% active | Lassa virus pseudotype entry inhibition, cell reporter | Potency, µM (doses to about 37.9 µM), inactives show at the highest dose activity change, negative = inhibition, most hits filed as inhibitors | AID 540256, 2011; calls by dose curve; tested in HEK293 cells; also: nearly all actives have a fitted effect of over 50% in size
Marburg entry inh: qHTS for inhibitors of binding or entry into cells for Marburg Virus; Marburg virus pseudotyped entry inhibition, cell reporter; Potency, µM (series often up to 37.8 µM), without a hit: at the top dose activity change, negative = inhibition, hits mostly inhibitors; 300,000 tested, 1.8% active; AID 540276, 2011; calls by dose curve; tested in HEK293 cells
HCV inhibitor: qHTS Assay for Inhibitors of Hepatitis C Virus (HCV); Huh7.5.1 HCVcc-Cre infection, luciferase reporter, 44 h; Potency, µM (series often up to 41.8 µM), without a hit: at the highest dose activity change, negative = inhibition, hits mostly inhibitors; 340,000 tested, 3.4% active; AID 651820, 2012
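HCVcc-Cre virus at an moi near 0.5 was added right after compound to cells cultured 4 h from seeding (1,000 cells/well). Luciferase activity was determined 44 h later, 15 min after substrate addition at RT.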
* marks the source's active call; other numbers are inactive results; [ ] = another dose, or the depositor's remark. Unless noted, calls follow the shape of the dose curve; as a rule, active = well fitted curve in the direction sought with a large enough effect; inconclusive = small, poorly fitted or top-dose-only effect, or another doubt; inactive = no such curve, though single readings can be large; an effect the other way counts as inactive or inconclusive. % is scaled to controls: 0 for no effect and ±100 for the full control effect; potency is read from the fitted curve at half-maximal effect.

Results for COc1ccc(F)c(CN(C)CC2CCCN(CCc3ccc(F)cc3)C2)c1 (stereo unspecified) ?
Sm TGR block: 3%; FMDV inh: -16%; RE007 growth inh: -7%; LASV entry inh: inconclusive; Marburg entry inh: 11µM*; HCV inhibitor: inconclusive

Results for COc1ccc(C(NC(=O)c2cccnc2)c2cc(Cl)c3cccnc3c2O)cc1OC (stereo unspecified) ?
Sm TGR block: 4%; FMDV inh: inconclusive; RE007 growth inh: 3%; LASV entry inh: 16µM*; Marburg entry inh: 7.1µM*; HCV inhibitor: 8.9µM*

How did NC(=Nc1ccccc1)NC(=O)c1nc(Cl)c(N)nc1N do in these assays?
FMDV inh: 17%; RE007 growth inh: 1%[18.4 µM]; LASV entry inh: inconclusive; Marburg entry inh: inconclusive; HCV inhibitor: 3%

Results for Cc1ccc(-c2csc(NC(=O)/C=C/c3ccco3)c2C(=O)O)cc1 ?
FMDV inh: 13%; RE007 growth inh: 0%; LASV entry inh: inconclusive; Marburg entry inh: inconclusive; HCV inhibitor: 15%

Results for COc1ccc(-c2c(C#N)c(SCC(=O)Nc3ccc(C)c(C)c3)nc(C)c2C(=O)Nc2ccc(Cl)cc2)cc1 ?
Sm TGR block: 0%; FMDV inh: 11%; LASV entry inh: -6%[46.1 µM]

What do the screens show for `Cc1cc(C(=O)N/N=C/c2cc(Br)ccc2OC(=O)c2ccc(Br)cc2)n[nH]1`?
Sm TGR block: -2%; Marburg entry inh: -5%; HCV inhibitor: 2%

How did CN(CCC1CCOCC1)C(=O)CC1C(=O)NCCN1Cc1ccoc1 (stereo unspecified) do in these assays?
Sm TGR block: inconclusive; FMDV inh: 2%; RE007 growth inh: 1%; LASV entry inh: -9%[46.1 µM]; Marburg entry inh: -20%[46.1 µM]; HCV inhibitor: 0%

Results for CCN(CC)C(=O)CSc1nc(-c2ccc(C)cc2)nc2c1Cc1c(CO)cnc(C)c1O2 ?
Sm TGR block: 20µM*; FMDV inh: inconclusive; LASV entry inh: 0%[46.1 µM]

What do the screens show for `CCOC(=O)N1CCN(Cc2ccc3c(c2)CN(C(=O)c2cc(-c4ccccc4)no2)CCO3)CC1`?
FMDV inh: 25µM*

What do the screens show for `COc1cccc(NC(=O)CSC2=C(C#N)[C@H](c3ccco3)C3=C(CCCC3=O)N2)c1`?
Marburg entry inh: -7%

How did CN(C)S(=O)(=O)c1cccc(NC(=O)CN2C(=O)NC(Cc3c[nH]c4ccccc34)C2=O)c1 (stereo unspecified) do in these assays?
Sm TGR block: 25%; FMDV inh: -13%; RE007 growth inh: 0%; LASV entry inh: 4%[46.1 µM]; Marburg entry inh: 18%[46.1 µM]; HCV inhibitor: 1.6µM*

Results for CC(C)c1ccc(N(C(=O)c2snc(C(N)=O)c2N)C(C(=O)NCC2CCCO2)c2ccc(N(C)C)cc2)cc1 (stereo unspecified) ?
Sm TGR block: 25%; FMDV inh: 18µM*; RE007 growth inh: -8%; LASV entry inh: inconclusive; Marburg entry inh: inconclusive; HCV inhibitor: inconclusive

How did Cc1ccccc1/C=N/Nc1ccc(Cl)nn1 do in these assays?
Sm TGR block: 40µM*; FMDV inh: 10%; RE007 growth inh: 8%; LASV entry inh: -14%; Marburg entry inh: 7%; HCV inhibitor: -22%

How did Cc1cc(-c2ccc(S(=O)(=O)Nc3ccc(Cl)cc3C)cc2)on1 do in these assays?
Sm TGR block: 1%; FMDV inh: -10%; LASV entry inh: -27%[46.1 µM]

What do the screens show for `Cc1cc(C)n(-c2nc3ccccc3nc2Nc2cc(C(=O)O)ccc2C)n1`?
Sm TGR block: 7%; FMDV inh: -14%; LASV entry inh: 2%[46.1 µM]; Marburg entry inh: -14%[46.1 µM]

How did Cc1cc(=O)n(C(C)C(=O)N2CCCc3ccccc32)c2c1c(C)nn2-c1ccccc1 (stereo unspecified) do in these assays?
Sm TGR block: -3%; FMDV inh: 7%; LASV entry inh: inconclusive

How did Cc1nn(-c2ccccc2)c(C)c1CN(C)C(=O)c1ccc(S(=O)(=O)NCc2ccco2)cc1 do in these assays?
Sm TGR block: -14%; FMDV inh: -28%; RE007 growth inh: -11%; HCV inhibitor: 14µM*

Results for CCOc1ccc(NC(=O)CC2C(=O)N(c3cccc(C)c3)C(=O)N2CCC2=CCCCC2)cc1 (stereo unspecified) ?
Sm TGR block: 0%; FMDV inh: 0%; LASV entry inh: inconclusive; Marburg entry inh: inconclusive

Results for CC(C)Cn1c(=O)c2sccc2n2c(CCCC(=O)NCCc3ccccc3)nnc12 ?
Sm TGR block: -9%; FMDV inh: -13%; LASV entry inh: -2%[46.1 µM]

What do the screens show for `O=C(Nc1ccc(S(=O)(=O)N2CCOCC2)cc1)c1ccccc1`?
Sm TGR block: 11%; FMDV inh: -25%; RE007 growth inh: -14%; LASV entry inh: inconclusive; Marburg entry inh: inconclusive; HCV inhibitor: inconclusive

How did COc1ccc(CN2CCC(C(=O)Nc3ccc(Oc4cccnc4)cc3)CC2)cc1 do in these assays?
Sm TGR block: 3%; FMDV inh: inconclusive; RE007 growth inh: 0%; LASV entry inh: inconclusive; Marburg entry inh: inconclusive; HCV inhibitor: inconclusive

What do the screens show for `CCN(CC(=O)Nc1ccc(OC)cc1)C(=O)c1cc(S(=O)(=O)N(C)C)ccc1N1CCCC1`?
Sm TGR block: -4%; FMDV inh: -11%; RE007 growth inh: 3%; LASV entry inh: -1%; Marburg entry inh: 5%[46.1 µM]; HCV inhibitor: 11µM*

How did COC(=O)Nc1nc(-c2ccccc2)c(C(=O)c2ccccc2)s1 do in these assays?
Sm TGR block: 2%; FMDV inh: -15%; RE007 growth inh: 3%; LASV entry inh: 3.2µM*; Marburg entry inh: inconclusive; HCV inhibitor: inconclusive

Results for CCN(CC)S(=O)(=O)c1ccc(C)c(NC(=S)N2CCN(C/C=C/c3ccccc3)CC2)c1 ?
Sm TGR block: 1%; FMDV inh: inconclusive; RE007 growth inh: 9%; HCV inhibitor: 8.9µM*

How did CCOc1cccc(=NC2CCCCC2)c2c(C)n(C)c(C)c12 do in these assays?
Sm TGR block: -11%; FMDV inh: 11µM*; RE007 growth inh: -12%; LASV entry inh: -25%; Marburg entry inh: inconclusive; HCV inhibitor: inconclusive

Results for Cc1ccc2c(c1)C1CCCC3C1N2CC(=O)N3Cc1ccccc1 (stereo unspecified) ?
Sm TGR block: 50µM*; Marburg entry inh: -1%

How did O=S(=O)(c1ccc(F)cc1)c1nc(-c2ccco2)oc1Nc1ccccc1 do in these assays?
Sm TGR block: 4%; FMDV inh: 54%; RE007 growth inh: -14%; LASV entry inh: inconclusive; Marburg entry inh: 11%; HCV inhibitor: -1%

What do the screens show for `CC(C)(C)c1cc(/C=C2\NC(=O)NC2=O)cc(C(C)(C)C)c1O`?
Sm TGR block: 1.1µM*; FMDV inh: -9%; RE007 growth inh: -2%; HCV inhibitor: inconclusive

How did COc1ccc(OC)c(CCNC(=O)c2sc3nc4n(c(=O)c3c2C)CCC4)c1 do in these assays?
Sm TGR block: 13%; FMDV inh: 1%; RE007 growth inh: 9%; LASV entry inh: -11%[46.1 µM]; Marburg entry inh: 16%[46.1 µM]; HCV inhibitor: -11%

Screening data: PubChem BioAssay, National Center for Advancing Translational Sciences (NCATS)
